About 83,000 compounds went through this panel and 20% of them were active in at least one assay; those are over-represented in the sample as a whole.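 Step 1: grow cells in 96-well plates. Step 2: add test compound at a single concentration. Step 3: incubate 48 h. Step 4: record percent growth.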 Active and inactive are the calls of the source. The calls were made as follows: active = growth percent below 10; inactive = the rest.
Columns and labels:
Test in all cases: NCI-60 one-dose screen, 48 h (100 = growth as untreated, 0 = no growth, -100 = all killed)
HT29 colon = conditions: 10 µM unless noted
SNB-75 CNS = conditions: 10 µM unless noted
SNB-19 CNS = conditions: 10 µM unless noted
U251 CNS = conditions: 10 µM unless noted
PC-3 prostate = conditions: 10 µM unless noted
SK-MEL-5 melanoma = conditions: 10 µM unless noted
LOX IMVI melanoma = conditions: 10 µM unless noted
SK-MEL-28 melanoma = conditions: 10 µM
SK-MEL-2 melanoma = conditions: 10 µM unless noted
UACC-62 melanoma = conditions: 10 µM unless noted

Measured: growth

Cc1ccc2nc(NC(=O)CSC(=S)N3CCN(c4ccccc4)CC3)sc2c1
active: LOX IMVI melanoma -65%
inactive: HT29 colon 96.6% | SNB-75 CNS 97.1% | SNB-19 CNS 96.9% | U251 CNS 86.3% | PC-3 prostate 95.5% | SK-MEL-5 melanoma 95.4% | SK-MEL-28 melanoma 107% | SK-MEL-2 melanoma 96.1%

COc1ccc(/C=C2\CCC/C(=C\c3ccc(OC)c(OC)c3)C2=O)cc1OC
inactive: SNB-19 CNS 37.8% | U251 CNS 12.3% | PC-3 prostate 40.8% | SK-MEL-2 melanoma 86.4%
active: HT29 colon 1.7% | SNB-75 CNS 0.689% | SK-MEL-5 melanoma 5.95% | UACC-62 melanoma -2.18% | LOX IMVI melanoma -35%

O=S1(=O)N(Cc2ccccc2)[C@@H](Cc2ccccc2)C2O[C@H]2[C@H](Cc2ccccc2)N1Cc1ccccc1 (some centres undefined)
inactive: HT29 colon 46.7% | SNB-75 CNS 46.3% | SNB-19 CNS 44.9% | U251 CNS 41.5% | PC-3 prostate 42% | SK-MEL-5 melanoma 28.3% | UACC-62 melanoma 40.8% | LOX IMVI melanoma 19.6% | SK-MEL-2 melanoma 84.1%

O=C(Nc1ccc(I)cc1F)c1cc(Cl)ccc1O
active: SNB-75 CNS -24.3% | U251 CNS 0.895% | PC-3 prostate 3.02% | UACC-62 melanoma -18.8% | LOX IMVI melanoma 0.0612% | SK-MEL-28 melanoma -4.2% | SK-MEL-2 melanoma -30.8%
inactive: HT29 colon 33.5% | SNB-19 CNS 18.6%

COc1cc(NC(=O)CCSc2nc3ccccc3c(=O)n2CCc2ccccn2)cc(OC)c1OC
inactive: HT29 colon 102% | SNB-19 CNS 98.6% | U251 CNS 85.1% | PC-3 prostate 81.6% | UACC-62 melanoma 84% | LOX IMVI melanoma 94.8% | SK-MEL-28 melanoma 83.3% | SK-MEL-2 melanoma 92.4%
active: SNB-75 CNS 8.5%

O=c1oc2ccc(Br)cc2c(=O)n1-c1ccc(I)cc1F
inactive: HT29 colon 40.1% | SNB-19 CNS 18.4%
active: SNB-75 CNS -20.8% | U251 CNS 0.947% | PC-3 prostate -0.134% | UACC-62 melanoma -19.7% | LOX IMVI melanoma 6% | SK-MEL-28 melanoma -2% | SK-MEL-2 melanoma -32.6%

COc1cc(C2C(C#N)=C(N)OC3=C2C(=O)c2ccccc2C3=O)cc(OC)c1O (centres undefined)
inactive: HT29 colon 65.1% | SNB-19 CNS 37.3% | U251 CNS 19.9% | PC-3 prostate 18.9% | UACC-62 melanoma 36.9% | LOX IMVI melanoma 25.5% | SK-MEL-28 melanoma 66.4% | SK-MEL-2 melanoma 21.1%
active: SNB-75 CNS 4.8%

COc1cc2nc(NC3CCCC3)nc(NC3CCN(C(C)C)CC3)c2cc1OC
inactive: HT29 colon 17.3% | SNB-75 CNS 61.2% | SNB-19 CNS 88% | U251 CNS 45% | PC-3 prostate 71.1% | SK-MEL-5 melanoma 67.6% | UACC-62 melanoma 94.6% | LOX IMVI melanoma 84.4% | SK-MEL-2 melanoma 101%

O=c1cc(-c2ccccc2)oc2cc(OCc3cn(Cc4ccc(F)cc4)nn3)cc(OCc3cn(Cc4ccc(F)cc4)nn3)c12
inactive: HT29 colon 35.1% | SNB-19 CNS 12.1% | U251 CNS 10.5% | PC-3 prostate 36% | SK-MEL-5 melanoma 17.1% | UACC-62 melanoma 30% | LOX IMVI melanoma 34.8% | SK-MEL-2 melanoma 48.8%
active: SNB-75 CNS 6.29%

COc1cccc(-c2nn(C)c3sc(C(=O)NCCN4CCN(c5ccccc5F)CC4)cc23)c1
active: SK-MEL-5 melanoma -79.6% | UACC-62 melanoma -72.1% | SK-MEL-28 melanoma -75.2%
inactive: HT29 colon 17% | SNB-75 CNS 64.8% | SNB-19 CNS 92.4% | U251 CNS 59% | PC-3 prostate 38.3% | SK-MEL-2 melanoma 99.4%

Cc1ccc2c(n1)C(=O)C(Oc1ccc(Br)cc1)=CC2=O
inactive: HT29 colon 97.6% | SNB-75 CNS 82.2% | SNB-19 CNS 96.6% | U251 CNS 94.5% | PC-3 prostate 95% | UACC-62 melanoma 95.9% | LOX IMVI melanoma 84.2% | SK-MEL-28 melanoma 116% | SK-MEL-2 melanoma 91.7%

CCOc1ccc(-c2nonc2NC(=O)c2cccc(C)c2)cc1OCC
inactive: HT29 colon 28.3% | SNB-75 CNS 89.2% | SNB-19 CNS 90.7% | U251 CNS 75% | PC-3 prostate 27.4% | SK-MEL-5 melanoma 35.2% | UACC-62 melanoma 78.4% | SK-MEL-28 melanoma 89.5% | SK-MEL-2 melanoma 88.6%

CCOC(=O)c1cnc2c(C)cccc2c1Nc1ccc(C(C)=O)cc1
inactive: SNB-75 CNS 32.4% | SNB-19 CNS 40.6% | PC-3 prostate 12.4% | UACC-62 melanoma 12.3%
active: HT29 colon -67.4% | U251 CNS -81.3% | SK-MEL-5 melanoma -91.8% | LOX IMVI melanoma -88.5% | SK-MEL-2 melanoma -76.2%

CCCCc1ccc(NS(=O)(=O)c2cc3c4c(c2)CCN4C(=O)CC3)cc1
inactive: HT29 colon 29.9% | SNB-75 CNS 33.9% | SNB-19 CNS 26.8% | U251 CNS 11% | PC-3 prostate 38.3% | SK-MEL-28 melanoma 40.5% | SK-MEL-2 melanoma 40.8%
active: SK-MEL-5 melanoma 0.989% | UACC-62 melanoma -28.9%

O=C(Nc1ccccc1O)c1ccc(-c2ccc(Cl)cc2Cl)o1
inactive: HT29 colon 53.9% | SNB-75 CNS 78.1% | SNB-19 CNS 89.2% | U251 CNS 81.1% | PC-3 prostate 71.7% | SK-MEL-5 melanoma 85.9% | UACC-62 melanoma 105% | SK-MEL-28 melanoma 98.6% | SK-MEL-2 melanoma 96.3%

O=C(Nc1ccc(F)c(Cl)c1)Nc1ccc(Cl)c(Cl)c1
inactive: HT29 colon 51.8% | SNB-75 CNS 79.7% | SNB-19 CNS 92.8% | U251 CNS 63.4% | PC-3 prostate 77% | SK-MEL-5 melanoma 59.6% | UACC-62 melanoma 58.9% | SK-MEL-28 melanoma 70.1% | SK-MEL-2 melanoma 79.7%

CCN1C(=O)N(CC)C2Nn3c(s/c(=C4\C(=O)N(C(C)C)c5ccccc54)c3=O)=NC21 (centres undefined)
inactive: HT29 colon 11.6% | SNB-75 CNS 60.2% | SNB-19 CNS 46.4% | U251 CNS 28.1% | PC-3 prostate 26.3% | SK-MEL-5 melanoma 41.4% | UACC-62 melanoma 36.4% | LOX IMVI melanoma 40.6% | SK-MEL-2 melanoma 72.9%

COc1ccc(N2C(=O)CC(c3cc(OC)c(OC)c(OC)c3)C3C2=NC(=O)N3C)cc1 (centres undefined)
inactive: HT29 colon 104% | SNB-75 CNS 99.5% | SNB-19 CNS 102% | U251 CNS 110% | PC-3 prostate 100% | UACC-62 melanoma 104% | LOX IMVI melanoma 103% | SK-MEL-28 melanoma 108%

COc1ccc(-c2cn[nH]c2-c2cc(OC)c(OC)c(OC)c2)cc1OCc1ccccc1
inactive: HT29 colon 84.9% | SNB-19 CNS 41.1% | U251 CNS 12% | PC-3 prostate 22.4% | UACC-62 melanoma 21.8% | LOX IMVI melanoma 21.5% | SK-MEL-28 melanoma 48.5%
active: SNB-75 CNS 5.94% | SK-MEL-2 melanoma 2.98%

COCCN(C(=O)Cc1cccs1)C(C(=O)NCc1ccc(OC)cc1)c1ccc(C(C)C)cc1 (centres undefined)
inactive: HT29 colon 97.2% | SNB-75 CNS 79.7% | SNB-19 CNS 106% | U251 CNS 97.1% | PC-3 prostate 47.5% | SK-MEL-5 melanoma 98.2% | UACC-62 melanoma 84.8% | SK-MEL-28 melanoma 113% | SK-MEL-2 melanoma 102%

COc1cc(/C=C2\CCC/C(=C\c3cc(CN4CCCCC4)c(O)c(OC)c3)C2=O)cc(CN2CCCCC2)c1O
inactive: HT29 colon 13.3% | SNB-75 CNS 89.8% | SNB-19 CNS 80.7% | U251 CNS 70.1% | PC-3 prostate 82.7% | UACC-62 melanoma 91.5% | LOX IMVI melanoma 66.9% | SK-MEL-28 melanoma 93.6% | SK-MEL-2 melanoma 101%

NCCNc1nc2ccc(F)cc2c2c(=O)c3cc(F)ccc3sc12
inactive: SNB-75 CNS 39.9% | SNB-19 CNS 64.6% | U251 CNS 24.1% | PC-3 prostate 45% | UACC-62 melanoma 84.2% | SK-MEL-28 melanoma 91%
active: HT29 colon -39.5% | LOX IMVI melanoma -90.8%

Cc1ccc(Cn2c(N3CCC(C(=O)NCc4cccs4)CC3)nc3ccccc32)cc1
inactive: HT29 colon 48.6% | SNB-75 CNS 77.5% | SNB-19 CNS 112% | U251 CNS 73.9% | PC-3 prostate 39.8% | SK-MEL-5 melanoma 92% | UACC-62 melanoma 101% | SK-MEL-28 melanoma 98.1% | SK-MEL-2 melanoma 101%

Cc1ccc(NC2=CC(=O)C(=O)c3ccccc32)c(C)c1
active: SK-MEL-5 melanoma -97.3% | UACC-62 melanoma -59.5% | LOX IMVI melanoma -23.2%
inactive: HT29 colon 48.4% | SNB-75 CNS 35.2% | SNB-19 CNS 28.1% | U251 CNS 33.3% | PC-3 prostate 35.4% | SK-MEL-2 melanoma 76.6%

O=C(Nc1ccccc1O)c1ccc(Oc2cccc(C(=O)Nc3ccccc3O)c2)cc1
inactive: HT29 colon 77.7% | SNB-75 CNS 31.1% | SNB-19 CNS 21.7% | U251 CNS 11.8% | PC-3 prostate 32.6% | SK-MEL-5 melanoma 10.9% | SK-MEL-28 melanoma 32.6%
active: UACC-62 melanoma -33%

CC/C=C\C[C@H](O)C/C=C1/C(=O)C=C[C@@H]1C/C=C\CCCC(=O)OCCS(=O)(=O)c1ccccc1
active: LOX IMVI melanoma -34.1%
inactive: HT29 colon 45.1% | SNB-75 CNS 111% | SNB-19 CNS 56.2% | U251 CNS 16.3% | PC-3 prostate 63.4% | UACC-62 melanoma 16.1% | SK-MEL-28 melanoma 73.9%

FC(F)(F)c1cccc(Nc2nc(-c3ccccc3)nc3ncccc23)c1
inactive: HT29 colon 15% | SNB-75 CNS 91.4% | SNB-19 CNS 100% | U251 CNS 58.3% | SK-MEL-2 melanoma 104%
active: PC-3 prostate 6.17% | SK-MEL-5 melanoma -91.4% | UACC-62 melanoma -50.6% | SK-MEL-28 melanoma -84.6%

COc1ccc(-c2cn[nH]c2-c2ccc(OC)c(O)c2)cc1
inactive: HT29 colon 94.3% | SNB-75 CNS 87.6% | SNB-19 CNS 76.5% | U251 CNS 63.1% | PC-3 prostate 84% | UACC-62 melanoma 66% | LOX IMVI melanoma 59.5% | SK-MEL-28 melanoma 89.1% | SK-MEL-2 melanoma 42%

C1CCN(c2nc(N3CCCCC3)nc(N3CCOCC3)n2)CC1
inactive: HT29 colon 88.2% | SNB-75 CNS 81% | SNB-19 CNS 96.1% | U251 CNS 101% | PC-3 prostate 104% | UACC-62 melanoma 93% | LOX IMVI melanoma 98.7%

O=c1oc2ccc(F)cc2c(=O)n1-c1ccc(Cl)cc1F
inactive: HT29 colon 26.7% | SNB-19 CNS 16.1% | LOX IMVI melanoma 16.9% | SK-MEL-28 melanoma 14.7%
active: SNB-75 CNS -13.6% | U251 CNS 2.3% | PC-3 prostate 0.0571% | UACC-62 melanoma -8.7% | SK-MEL-2 melanoma -28.7%
